# Data as given in the supplement of paper PMC6897291.
# Counter-ions that a name gives are not always drawn.
# Tested on: RIVA
# Assay: growth inhibition by drug plus 177Lu-lilotomab satetraxetan (1 - RLU/untreated control) (fraction); higher = stronger inhibition
# Settings: 100 nM; time (day): 6; 177Lu-lilotomab satetraxetan 0.5 ug/ml
# Outline: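 A radiolabelled anti-CD37 antibody conjugate (~600 MBq/mg) was applied for 18 h at 0.5 µg/ml to RIVA and 1 µg/ml to U-2932 cells, with untreated cells run alongside. All cells were washed and seeded at 3,000 cells/well onto library-printed plates at 10/100 nM (RIVA) or 10/1,000 nM (U-2932). Growth inhibition was based on RealTime-Glo luminescence compared with untreated no-drug wells. Daily reads began on day 3 after 1 h at 37°C, with each value being 1 − RLU/mean of the 48 such wells on that plate.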
row,SMILES,growth inhibition by drug plus 177Lu-lilotomab satetraxetan
1,O=C1CN2Cc3c(ccc(Cl)c3Cl)N=C2N1 [Anagrelide],0.631
2,Cc1cc(Nc2cc(N3CCN(C)CC3)nc(/C=C/c3ccccc3)n2)n[nH]1,0.357
3,CCc1cc(Nc2nccc(-c3c(-c4ccc(OC)c(C(=O)Nc5c(F)cccc5F)c4)nc4ccccn34)n2)c(OC)cc1N1CCC(N2CCN(S(C)(=O)=O)CC2)CC1,0.461
4,O=C1CN2Cc3c(ccc(Cl)c3Cl)N=C2N1 [Anagrelide hydrochloride],0.558
5,O=C(NCCCNc1nc(Nc2cccc(NC(=O)N3CCCC3)c2)ncc1I)c1cccs1,0.64
6,CCC[C@H](NC(=O)/C(C#N)=C/c1cccc(Br)n1)c1ccccc1,0.478
7,COc1cc2nc(N3CCCN(C)CC3)nc(NC3CCN(Cc4ccccc4)CC3)c2cc1OC,0.565
8,C#Cc1cccc(Nc2ncnc3cc(OCCOC)c(OCCOC)cc23)c1 [Erlotinib HCl],0.724
9,CN(C)c1ccccc1CN1CCCN(Cc2ccccc2N(C)C)C1c1ccncc1,0.487
10,COc1cc2c(NC3CCN(C)CC3)nc(N3CCCN(C)CC3)nc2cc1OCCCN(C)C,0.469
11,COc1ccc(COc2cc3oc(=O)c4cc(C(C)O)ccc4c3cc2OC)cc1 (stereo not given) [Palomid 529],0.453
12,CO[C@@H](C(=O)N1Cc2[nH]nc(NC(=O)c3ccc(N4CCN(C)CC4)cc3)c2C1)c1ccccc1,0.776
13,Cn1cc(C2=C(c3ccc(Cl)cc3Cl)C(=O)NC2=O)c2ccccc21,0.492
14,CCc1ccc(CCOc2ccc(CC3SC(=O)NC3=O)cc2)nc1 (stereo not given) [Pioglitazone (Actos)],0.506
15,O=C(O)C1(C(=O)O)CCC1.[NH2-].[NH2-].[Pt+2] [Carboplatin],0.569
16,CS(=O)(=O)c1ccc(C(=O)Nc2ccc(Cl)c(-c3ccccn3)c2)c(Cl)c1 [Vismodegib (GDC-0449)],0.608
17,OCCn1cc(-c2ccc3c(c2)CC/C3=N\O)c(-c2ccncc2)n1,0.602
18,CC[C@@H]1C(=O)N(C)c2cnc(Nc3ccc(C(=O)NC4CCN(C)CC4)cc3OC)nc2N1C1CCCC1,0.976
19,CC[C@]1(O)C[C@H]2CN(CCc3c([nH]c4ccccc34)[C@@](C(=O)OC)(c3cc4c(cc3OC)N(C=O)[C@H]3[C@@](O)(C(=O)OC)[C@H](OC(C)=O)[C@]5(CC)C=CCN6CC[C@]43[C@@H]65)C2)C1 [Vincristine],0.979
20,CC(C)(C)c1ccc(S(=O)(=O)/C=C/C#N)cc1,0.495
21,Cc1cn(-c2cc(NC(=O)c3ccc(C)c(Nc4nccc(-c5cccnc5)n4)c3)cc(C(F)(F)F)c2)cn1 [Nilotinib (AMN-107)],0.466
22,CC(C)(C#N)c1cc(Cn2cncn2)cc(C(C)(C)C#N)c1 [Anastrozole],0.499
23,C=CCn1c(=O)c2cnc(Nc3ccc(N4CCN(C)CC4)cc3)nc2n1-c1cccc(C(C)(C)O)n1,0.222
24,Cn1cnc(N)c2ncnc1-2 [3-Methyladenine],0.56
25,CCc1c2c(nc3ccc(OC(=O)N4CCC(N5CCCCC5)CC4)cc13)-c1cc3c(c(=O)n1C2)COC(=O)[C@]3(O)CC [Irinotecan HCl Trihydrate (Campto)],0.741
